What all share (experiment): Primary Screen for Target Class Profiling of Small Molecule Inhibitors of Methyltransferases
In assay [1] the target is Catechol O-methyltransferase (Homo sapiens) (UniProt P21964). Conditions: purified enzyme, MTase-Glo SAH luminescence; activity change, negative = inhibition: at 40 µM, stronger effect = lower value; outcome: 40 uM. The text has this:
(§1) PI: Matthew D. Hall Ph.D. and Quinlin M. Hanson Ph.D.
(§2) National Center for Advancing Translational Sciences (NCATS)
(§3) National Institute of Health (NIH), Rockville, MD
(§4) Target class profiling (TCP) is a chemical biology approach amenable to investigating understudied biological targets. TCP is achieved by developing a generalizable assay platform and applying it to screen a curated set of compound libraries against representative members of a target class. Small molecule methyltransferases (SMMTase) are a subclass of methyltransferase that act on metabolites to modulate signaling pathways, metabolize xenobiotics, or balance the available methyl pool. We screened four curated libraries totaling 27,574 unique compounds against the SMMTases nicotinamide N-methyltransferase (NNMT), phenylethanolamine N-methyltransferase (PNMT), histamine N-methyltransferase (HNMT), glycine N-methyltransferase (GNMT), catechol O-methyltransferase (COMT), and guanidinoacetate N-methyltransferase (GAMT). The data generated by this TCP can be leveraged for informed tool molecule development. For example, in the associated publication we identified a chemotype of HNMT-selective inhibitors. Additionally, we identified a putative SMMTase-selective inhibitor with potential as a tool molecule for studying broader methyltransferase biology.
(§5) High-through put screening assays were developed at the National Center for Advancing Translational Science (NCATS) for the enzymes NNMT, PNMT, HNMT, GNMT, COMT, and GAMT. Enzymatic activity was measured as a function of SAM cofactor conversion using the MTase Glo kit (Promega) for all enzymes. All assays were performed in 1536-well format with substrates and SAM concentrations at KM values. Enzyme concentration and assay timing were optimized for 10-20% SAM conversion. Initial screening of 27,574 compounds was done as single-point assays using the highest compound concentration (40 uM). […] These compounds were replated in 11-point dose response and assayed against NNMT, PNMT, HNMT, GNMT, COMT, GAMT, and a counter-assay. The IC50 and efficacy (maximal response) values were determined for each dose-response curve. These values are also accounted for in the area under the curve (AUC) values.
(§6) PROTOCOL TABLE (as described by Inglese J, Shamu CE and Guy RK. 2007)
(§7) SEQUENCE No. (e.g., 1, 2, 3, etc.); […] (e.g., Cells, Incubation, Reagent, etc.); VALUE; DESCRIPTION.
(§8) 1; Reagent; 2 uL; SMMTase Enzyme (2x) in reaction buffer, columns 1- 48.
(§9) 2; Reagent; 1 uL; SAM (4x) in reaction buffer, columns 1-48.
(§10) 3; Controls; 23 nL; DMSO in column 4; sinefungin in DMSO (0 uM - 40 uM) in 7-point 1:2 dilution series (n = 2) in column 2.
(§11) 4; Compounds; 23 nL; Columns 5-48.
(§12) 5; Reagent; 1 uL; Substrate (4x) in reaction buffer, columns 2-48.
(§13) 6; Time; 20-30 min; Incubation.
(§14) 7; Reagent; 1 uL; MTase-Glo reagent (5X), columns 1-48.
(§15) 8; Time; 30 min; Incubation.
(§16) 9; Reagent; 5 uL; MTase-Glo Detection reagent, columns 1-48.
(§17) 10; Time; 30 min; Incubation, luminescence evolution.
(§18) 11; Detection; Luminescence; ViewLux uHTS Microplate Imager (PerkinElmer).
(§19) NOTES (numbers refer to Sequence numbers above)
(§20) 1, 2, 5. White Medium Binding Greiner 1536-well plates (Cat #789175-F, Greiner Bio-One, Monroe, NC); Reaction buffer: 50 mM Tris, pH 8.0, 3 mM MgCl2, 1 mM EDTA, 50 mM NaCl, 1 mM DTT, and 0.1 mg/mL BSA. Evaporation was prevented by covering assay plates with metal lids containing holes to allow gas diffusion.
(§21) 1. Six SMMTase were profiled: HNMT, GNMT, PNMT, COMT, NNMT, GAMT
(§22) 5. The corresponding substrate was used for each enzyme: HNMT - 5.3 uM Histamine; GNMT - >500 uM Glycine; PNMT - 16.2 uM Norephinephrine; COMT - 13.7 uM Norephinephrine; NNMT - 3.8 uM Nicotinamide; GAMT - 2.5 uM Guanidinoacetate.6, 8, 10. Room temperature
(§23) 6. Final reaction conditions: 10 nM COMT, 5 uM SAM, 15 uM norepinephrine, 50 mM Tris, pH 8.0, 3 mM MgCl2, 1 mM EDTA, 50 mM NaCl, 1 mM DTT, and 0.1 mg/mL BSA; refer to tables 2 and S1 for specific timing.
8. […]

The target in assay [2] is Glycine N-methyltransferase (Homo sapiens) (UniProt Q14749). The conditions noted are these: purified enzyme, MTase-Glo SAH luminescence; measured here: GNMT inhibition; at 40 µM; stronger effect = lower value.
Description: as §1, §2, §3, §4, §5, §6, §7, §8, §9, §10, §11, §12, §13, §14, §15, §16, §17, §18, §19, §20, §21, §22, §23
8. […]

The target of assay [3] is Guanidinoacetate N-methyltransferase (Homo sapiens) (UniProt Q14353). Conditions: purified enzyme, MTase-Glo SAH luminescence; measured here: GAMT inhibition; at 40 µM; stronger effect = lower value.
Description: as §1, §2, §3, §4, §5, §6, §7, §8, §9, §10, §11, §12, §13, §14, §15, §16, §17, §18, §19, §20, §21, §22, §23
8. […]

The target in assay [4] is Histamine N-methyltransferase (Homo sapiens) (UniProt P50135). Conditions: purified enzyme, MTase-Glo SAH luminescence; measured here: HNMT inhibition; at 40 µM; stronger effect = lower value.
Description: as §1, §2, §3, §4, §5, §6, §7, §8, §9, §10, §11, §12, §13, §14, §15, §16, §17, §18, §19, §20, §21, §22, §23
8. […]

The target of assay [5] is Nicotinamide N-methyltransferase (Homo sapiens) (UniProt P40261). Conditions: purified enzyme, MTase-Glo SAH luminescence; measured here: NNMT inhibition; at 40 µM; stronger effect = lower value.
Description: as §1, §2, §3, §4, §5, §6, §7, §8, §9, §10, §11, §12, §13, §14, §15, §16, §17, §18, §19, §20, §21, §22, §23
8. […]

The target in assay [6] is Phenylethanolamine N-methyltransferase (Homo sapiens) (UniProt P11086). The conditions noted are these: purified enzyme, MTase-Glo SAH luminescence; measured here: PNMT inhibition; at 40 µM; stronger effect = lower value.
Description: as §1, §2, §3, §4, §5, §6, §7, §8, §9, §10, §11, §12, §13, §14, §15, §16, §17, §18, §19, §20, §21, §22, §23
8. […]

The whole screen tested about 25,000 compounds, of which about 970 (3.9%) were called active. Roughly 8% stayed inconclusive and do not appear here. The rule behind the calls is not given here. The sample as a whole holds a higher share of actives than the screen did.
% is set by controls: 0 for no effect and ±100 for the full control effect.

Catechol O-methyltransferase (Homo sapiens), sequence (P21964 whole entry, looked up): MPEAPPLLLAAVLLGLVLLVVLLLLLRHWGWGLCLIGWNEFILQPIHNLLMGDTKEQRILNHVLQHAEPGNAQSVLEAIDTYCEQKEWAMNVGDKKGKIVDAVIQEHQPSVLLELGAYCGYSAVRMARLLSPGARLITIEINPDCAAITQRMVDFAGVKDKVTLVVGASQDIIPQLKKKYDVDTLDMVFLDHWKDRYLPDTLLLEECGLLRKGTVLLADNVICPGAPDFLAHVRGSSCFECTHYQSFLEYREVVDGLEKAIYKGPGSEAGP
Glycine N-methyltransferase (Homo sapiens), sequence (Q14749 whole entry, looked up): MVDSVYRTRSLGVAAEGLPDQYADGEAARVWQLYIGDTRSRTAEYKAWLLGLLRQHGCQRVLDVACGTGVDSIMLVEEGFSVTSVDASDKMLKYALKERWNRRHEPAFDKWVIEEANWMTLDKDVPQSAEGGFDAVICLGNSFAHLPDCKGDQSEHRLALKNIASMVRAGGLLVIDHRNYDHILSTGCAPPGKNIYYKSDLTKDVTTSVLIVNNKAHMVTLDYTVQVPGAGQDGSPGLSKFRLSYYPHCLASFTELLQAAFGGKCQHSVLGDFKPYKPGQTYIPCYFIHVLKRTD
Histamine N-methyltransferase (Homo sapiens), sequence (P50135 whole entry, looked up): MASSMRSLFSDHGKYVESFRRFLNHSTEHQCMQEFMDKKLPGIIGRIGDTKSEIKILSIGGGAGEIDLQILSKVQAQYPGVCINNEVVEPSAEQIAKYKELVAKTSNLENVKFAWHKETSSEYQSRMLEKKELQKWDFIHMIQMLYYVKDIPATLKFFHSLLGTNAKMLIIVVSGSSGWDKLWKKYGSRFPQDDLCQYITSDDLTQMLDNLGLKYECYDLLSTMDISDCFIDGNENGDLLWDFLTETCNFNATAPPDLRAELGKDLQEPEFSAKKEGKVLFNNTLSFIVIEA
Phenylethanolamine N-methyltransferase (Homo sapiens), sequence (P11086 whole entry, looked up): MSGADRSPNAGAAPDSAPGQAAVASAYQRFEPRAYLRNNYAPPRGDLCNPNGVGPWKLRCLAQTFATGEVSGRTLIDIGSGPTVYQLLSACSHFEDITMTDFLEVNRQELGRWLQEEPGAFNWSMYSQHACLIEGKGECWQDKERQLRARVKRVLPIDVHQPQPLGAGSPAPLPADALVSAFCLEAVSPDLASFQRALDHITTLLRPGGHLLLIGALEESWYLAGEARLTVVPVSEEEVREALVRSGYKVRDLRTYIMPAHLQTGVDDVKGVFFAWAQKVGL
Nicotinamide N-methyltransferase (Homo sapiens), sequence (P40261 whole entry, looked up): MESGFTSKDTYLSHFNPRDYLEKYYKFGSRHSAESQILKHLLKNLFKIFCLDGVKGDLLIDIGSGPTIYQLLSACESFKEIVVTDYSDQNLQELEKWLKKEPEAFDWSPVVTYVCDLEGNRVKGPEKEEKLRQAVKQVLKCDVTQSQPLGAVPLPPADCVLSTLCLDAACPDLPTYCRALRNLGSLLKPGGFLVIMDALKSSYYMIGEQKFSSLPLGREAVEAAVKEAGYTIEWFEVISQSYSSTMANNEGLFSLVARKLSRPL

Consider `CCOCCCN1C(=O)c2cc3ccccc3n2CC1(C)C(=O)NCCC(C)C` (centres undefined), for which the activity change, negative = inhibition in assay [1] was 4% (inactive); in assay [2] it was 6.59%; in assay [3], 4.89%; in assay [4], 8.93%; in assay [5], 10.6%; in assay [6], 0.52%.

Take `CCCn1c(=O)c2ccc(C(=O)NC(C)CC)cc2n2c(=O)n(CC(=O)Nc3ccccc3)nc12` (centres undefined): the activity change, negative = inhibition was -0.37% (inactive) in assay [1]; 0.266% in assay [2]; 3.33% in assay [3]; 0.842% in assay [4]; -0.601% in assay [5]; 3.03% in assay [6].

Consider `CCN(CC)CCCCNc1ncc2cc(-c3c(Cl)cccc3Cl)c(NC(=O)NC(C)(C)C)nc2n1`, for which the activity change, negative = inhibition in assay [1] is -1.2% (active); in assay [2], -7.18%; in assay [3], 10.6%; in assay [4] it was -54.9%; in assay [5], -20.4%; in assay [6], 0.23%.

In the case of `CCOc1ccc(CN2C(=O)c3cc(C(C)(C)C)nn3CC2(C)C(=O)NC2CCCCCC2)cc1` (centres undefined), the activity change, negative = inhibition in assay [1] was -0.389% (inactive); in assay [2], -3.62%; in assay [3], 4.61%; in assay [4], -1.08%; in assay [5] it was -2.24%; in assay [6] it was -3.09%.

Take `O=C(NCC1CCCCC1)c1cc(-c2cc(Cl)cc(Cl)c2)c2nncn2n1`: the activity change, negative = inhibition was -5.12% (inactive) in assay [1]; -8.77% in assay [2]; -5.46% in assay [3]; -7.54% in assay [4]; -13.3% in assay [5]; -2.36% in assay [6].

With `CC(C)CCn1c(=O)c2ccccc2n2c(CCC(=O)NCCc3ccccc3)nnc12`, the activity change, negative = inhibition in assay [1] was 3.9% (inactive); in assay [2], -7.17%; in assay [3] it was 0%; in assay [4], 6.82%; in assay [5] it was -15%; in assay [6], 0.405%.

Take `CCCn1c(=O)c2ccc(C(=O)NC3CCCC3)cc2n2c(=O)n(Cc3ccc(F)cc3Cl)nc12`: the activity change, negative = inhibition is -1.77% (inactive) in assay [1]; -1.81% in assay [2]; -0.898% in assay [3]; 5.95% in assay [4]; -5.65% in assay [5]; -1.78% in assay [6].

Take `COc1ccc(C(=O)N2CCN(C(=O)N3CC4CC(C3)[C@H]3CCCC(=O)N3C4)CC2)c(OC)n1` (some centres undefined): the activity change, negative = inhibition in assay [1] was 1.98% (inactive); in assay [2], -0.248%; in assay [3], 0.955%; in assay [4], 0.52%; in assay [5] it was -3.64%; in assay [6] it was 0.052%.

`CCn1c(=O)n(CC)c2cc(S(=O)(=O)Nc3ccc(Br)c(C)c3)c(Cl)cc21`: the activity change, negative = inhibition is -4.03% (inactive) in assay [1]; -3.14% in assay [2]; 3.91% in assay [3]; -0.387% in assay [4]; -1.18% in assay [5]; -4.27% in assay [6].

On to `CCCN1C(=O)c2cc(C(=O)NCc3cc(Br)ccc3OC)nn2CC1(C)C(=O)NC1CCCC1` (centres undefined), for which the activity change, negative = inhibition in assay [1] is -2.6% (inactive); in assay [2] it was -4.66%; in assay [3], -1.16%; in assay [4] it was -1.31%; in assay [5] it was -2.91%; in assay [6] it was -4.59%.

Consider `COc1ccc(CNc2nc3c(S(=O)(=O)c4ccc(C)cc4)nnn3c3ccccc23)cc1`, for which the activity change, negative = inhibition in assay [1] was -0.038% (inactive); in assay [2], -2.81%; in assay [3], 0.613%; in assay [4], 3.99%; in assay [5], 0%; in assay [6], -4.71%.

`Cn1nccc1C(=O)N1CCC(Cc2nc(C3CC3)n[nH]2)C1` (centres undefined): the activity change, negative = inhibition is -2.8% (inactive) in assay [1]; -3.99% in assay [2]; -1.84% in assay [3]; -1.69% in assay [4]; -5.4% in assay [5]; -4.14% in assay [6].

Turning to `CCCN1C(=O)c2c(C(=O)NCc3ccc(OC(C)C)cc3)ncn2CC1(C)C(=O)NCc1ccccc1` (centres undefined), the activity change, negative = inhibition in assay [1] is 7.93% (inactive); in assay [2], 0.786%; in assay [3], 0%; in assay [4] it was 10.9%; in assay [5] it was 0.527%; in assay [6], 8.93%.

For `COCCn1c(=O)c(C(=O)N2CCN(C(C)=O)CC2)nc2cccnc21`, the activity change, negative = inhibition in assay [1] was -9.78% (inactive); in assay [2], -6.01%; in assay [3] it was -10.4%; in assay [4] it was -3.36%; in assay [5], -14%; in assay [6] it was -5.78%.
